IL2 activator = qHTS of IL-2 Activators; IL-2 activation reporter assay, cell-based qHTS; stimulated with anti-CD3/CD4/CD28 beads; in transgenic mouse T cells; activation, % (series mostly up to about 46 µM); 360,000 tested, 0.065% active; AID 652025, 2013; in the data active = activation above about 50%; inconclusive = mostly about 30% to 49%; note: 0% is about no effect
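EGFP and DsRed fluorescence is measured by plate cytometry in unstimulated transgenic mouse T cells exposed to compound for 60 minutes, then stimulated 18 hours at 37 degrees C with anti-CD3/anti-CD4 beads plus anti-CD28.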
BCR signal inh = qHTS Assay to Find Inhibitors of Chronic Active B-Cell Receptor Signaling; ABC-DLBCL IkBa-CBG/CBR reporter, luminescence ratio, 4 h; Potency, µM (highest dose often 46.1 µM), for inactives: at the top dose activity change, negative = inhibition, usual class: inhibitors; 340,000 tested, 0.05% active; active = well fitted inhibition curve with a large enough effect in the signal ratio, with a control signal flat, not every such curve was filed as active; inconclusive = small, poorly fitted or top-dose-only effect, or effect the other way, or a change in a side signal; the % refers to the signal ratio;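 note: potency is the fitted concentration of half-maximal effect; plate controls were basal doxycycline-induced cells for no effect and cells given 10 µM MG132 for full effect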
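TMD8 human ABC-DLBCL cells with doxycycline-inducible IκBα–green luciferase fusion and unfused red luciferase, in 0.5% FBS medium; compounds up to 46 uM, 4 h at 37C. Green/red luminescence ratio, filter-overlap corrected, fitted to concentration-response curves.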
TCR activator = Activators of T cell receptors: qHTS campaign. primary human leukocytes, anti-CD3, IL-2 HTRF, 48 h. Potency, µM (top dose mostly 9.22 µM), for inactives: at the highest dose activation of IL-2 secretion, usual class: activators. 330,000 tested, under 10 active; note: % of control where 0% means no effect
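Readout: HTRF IL-2, Eu-cryptate/d2 antibody pair, 320nm excitation, 665nm emission. Stimulus: a-CD3 beads, no co-stimulation. Cells: primary human leukocytes. Exposure: 48 hr with compound.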
Mito fusion yeast = qHTS Assay for Small Molecule Inhibitors of Mitochondrial Division or Activators of Mitochondrial Fusion | Potency, µM (series often up to 46.1 µM), for the others: top-dose growth rescue (activation), most hits filed as activators | S. cerevisiae fusion-defective mutant growth rescue, CellTiterGlo 48 h | AID 485298, 2010 | 320,000 tested, 0.23% active; note: potency is the fitted concentration of half-maximal effect; % of control where 0% means no effect; nearly all actives have a fitted effect of over 45% in size
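Yeast fusion mutant, YPEG (non-fermentable carbon), compound, 48 h at 37C non-permissive; CellTiterGlo added, 10 min RT, luminescence read. Rescued growth = division inhibition.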
BRCA1 expr act = qHTS Assay to Identify Small Molecule Activators of BRCA1 Expression; MCF7-BRCA1-FFLuc reporter, luminescence, 48 h; response scale: scaled: vehicle 0%, 10 µM genistein 100%; Potency, µM (highest dose often 46.1 µM), for the others: at the highest dose activation, hits mostly activators; 380,000 tested, 1.1% active; note: potency is the fitted concentration of half-maximal effect; nearly all actives have a fitted effect of over 80% in size
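Luminescence from a BRCA1-driven firefly luciferase in MCF7 cells was read after 48 h compound exposure at 37 C. Data normalized against DMSO and a 10microM genistein activation control, then curve-fitted across the titration.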
PTHR1 ag = qHTS for PTHR1 Agonists: Primary Screen. HEK293 GP2 PTHR1 cells, GloSensor cAMP luminescence, 1 h. Parathyroid hormone/parathyroid hormone-related peptide receptor (Homo sapiens), Q03431. Potency, µM (highest dose often 115 µM), without a hit: at the highest dose activation, most hits filed as activators. AID 743266, 2014. 410,000 tested, 0.075% active; note: potency is the fitted concentration of half-maximal effect; nearly all actives have a fitted effect of over 55% in size
Target sequence (Q03431 whole entry, looked up): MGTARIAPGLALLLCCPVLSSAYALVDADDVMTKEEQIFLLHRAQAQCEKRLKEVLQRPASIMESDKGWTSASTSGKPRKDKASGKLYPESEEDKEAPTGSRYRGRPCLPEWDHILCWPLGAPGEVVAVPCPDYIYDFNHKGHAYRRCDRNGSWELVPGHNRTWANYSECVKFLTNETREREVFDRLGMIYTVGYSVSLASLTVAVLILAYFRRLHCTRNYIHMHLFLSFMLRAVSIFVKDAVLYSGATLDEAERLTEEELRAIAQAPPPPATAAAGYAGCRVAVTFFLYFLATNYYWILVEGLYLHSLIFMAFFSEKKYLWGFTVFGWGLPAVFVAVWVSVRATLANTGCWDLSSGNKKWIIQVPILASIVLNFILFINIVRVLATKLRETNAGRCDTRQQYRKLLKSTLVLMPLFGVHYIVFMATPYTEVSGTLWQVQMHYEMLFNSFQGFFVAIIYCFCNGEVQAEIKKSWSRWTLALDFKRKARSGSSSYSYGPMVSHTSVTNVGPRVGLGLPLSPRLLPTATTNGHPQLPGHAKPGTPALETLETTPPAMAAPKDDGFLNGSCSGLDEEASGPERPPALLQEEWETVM
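HEK-293-derived GP2 cells expressing PTHR1 and a GloSensor cAMP reporter, 3,000/well, plated overnight, given luciferin plus IBMX (each 0.5 mM as added) for 1 h at 37 °C, then compound for 1 h at 37 °C. Luminescence was read after 15 min at room temperature.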
Active calls of the source: *; ! = repeats disagree; [ ] = dose if it differs, or a comment. Hits are enriched below; roughly 1.3% of the tested compounds scored in any of these assays. Unless noted, calls come from the whole dose curve; as a rule, active = well fitted curve in the direction sought with a large enough effect; inconclusive = small, poorly fitted or top-dose-only effect, or another doubt; inactive = no such curve, though single readings can be large; an effect the other way counts as inactive or inconclusive.

For c1ccc(C2=Nn3c(nnc3-c3cc(-c4ccccc4)n[nH]3)SC2)cc1 the results were IL2 activator 0, BCR signal inh 12µM*, TCR activator 1%, Mito fusion yeast 8%, BRCA1 expr act -79% and PTHR1 ag -44%.
For CC(C)(CNC(=O)c1sc2cc(Cl)ccc2c1Cl)N1CCOCC1 the results were IL2 activator -5, BCR signal inh 19%, TCR activator 1%, Mito fusion yeast 13%, BRCA1 expr act -29% and PTHR1 ag -56%.
For O=C(CSc1nnc(NC(=O)c2ccccc2F)s1)NCC1CCCO1 (stereo not drawn) the results were IL2 activator -2, BCR signal inh 8%, TCR activator 7%, Mito fusion yeast 1%, BRCA1 expr act 13µM* and PTHR1 ag -8%.
Screening Cc1ccc(SCn2nnc3ccccc3c2=O)c(C)c1 returned IL2 activator 1, BCR signal inh -6%, TCR activator 8%, Mito fusion yeast -1%, BRCA1 expr act 13µM* and PTHR1 ag -18%.
For COC(=O)C1=C(C)NC(=O)/C1=C\c1cc(C)n(-c2ccccc2)c1C the results were IL2 activator 0, BCR signal inh 2%, TCR activator -4%, Mito fusion yeast -2%, BRCA1 expr act 7.1µM* and PTHR1 ag -10%.
Cc1cc(NC(=O)COn2nnc3ccc(Cl)cc32)no1 was read as IL2 activator -3, BCR signal inh -4%, TCR activator 3%, Mito fusion yeast 0%, BRCA1 expr act -19% and PTHR1 ag inactive.
Screening Cc1sc2ncnc(N/N=C/c3cccc(O)c3)c2c1C returned IL2 activator -5, BCR signal inh 2%, TCR activator -4%[46.1 µM], Mito fusion yeast 1%, BRCA1 expr act -50% and PTHR1 ag -15%.
Screening Cc1ccc(C)c(N2CCN(C(=O)CCS(=O)(=O)c3ccc4c(c3)CCN4C(=O)C3CC3)CC2)c1 returned IL2 activator -1, BCR signal inh 1%, TCR activator 2%, Mito fusion yeast 11µM*, BRCA1 expr act -6% and PTHR1 ag -47%.
For O=C(Oc1coc(CSc2nnc(NC(=O)C3CC3)s2)cc1=O)c1c(F)cccc1F the results were IL2 activator 0, BCR signal inh inconclusive, TCR activator -2%, Mito fusion yeast inconclusive, BRCA1 expr act -28% and PTHR1 ag inactive.
`CCOC(=O)c1snc(C(=O)NC2CCCCC2)c1N` gave IL2 activator 3, BCR signal inh inconclusive, TCR activator -8%, Mito fusion yeast 15%, BRCA1 expr act 7.1µM* and PTHR1 ag -21%.
For Cc1cc(NC(=O)CSc2nc3ccsc3c(=O)n2Cc2ccccn2)n[nH]1 the results were IL2 activator 2, BCR signal inh 11%, TCR activator 2%, Mito fusion yeast 2%, BRCA1 expr act 5.6µM* and PTHR1 ag -9%[57.5 µM].
`O=C(Nc1nc(-c2ccco2)c(-c2ccco2)s1)c1ccc(F)cc1F` gave IL2 activator -6, BCR signal inh inconclusive, TCR activator 9%, Mito fusion yeast -8%, BRCA1 expr act 51% and PTHR1 ag -16%.
Screening CC(C)c1cccc(NC(=O)COC(=O)c2ccccc2OCc2cccc(Br)c2)c1 returned BRCA1 expr act 7%.
Screening CCCN(CC(=O)Nc1ccccc1C)CC(=O)Nc1ccc(Br)cc1F returned IL2 activator -4, BCR signal inh inconclusive, TCR activator -1%, Mito fusion yeast -2%, BRCA1 expr act -4% and PTHR1 ag inactive.
`Cc1ccc2nc(-c3cccc(S(=O)(=O)N4CC(C)OC(C)C4)c3)cn2c1` (stereo not drawn) gave IL2 activator -2, BCR signal inh 0%, TCR activator 6%, Mito fusion yeast 18%, BRCA1 expr act 9% and PTHR1 ag -25%.

Compound activity as filed in PubChem.
